Measurements as given in the supplement of paper PMC12636033.
± gives the standard deviation of the averaged measurements. Over roughly 33,000 sequences, “E-score (rank enrichment, -0.5 to 0.5)” has its median near -0.0028; the highest 2% begin near 0.23. For the sample, the highest values were picked, then their nearest neighbours and some sequences at random.

tested on: 2Sb-muMax20 (muMax20 with two 1,3-bis(methyl)benzene Cys staples, A13C/A17C and Q88C/A92C, C-terminal Lys); experiment: PBM 8-mer E-score (E-score (rank enrichment, -0.5 to 0.5)); higher = stronger preferential binding
Protocol: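 Protein binding microarray (universal PBM chip covering all 10-mers in fixed probe flanks) with chemically synthesized human Max(13-93) bHLH-LZ analogs (not full-length Max) bearing noncanonical residues (hArg, Tha, Aib, Nle at 65) and aromatic Cys staples. Read-out per 8-mer (and its reverse complement): E-score (rank-based enrichment, -0.5 to 0.5) and Z-score of median probe intensity.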

Sequence | PBM 8-mer E-score
AGTGGGAA | 0.105 ± 0.12
CCTGTATA | 0.109 ± 0.011
ACACATGT | 0.334 ± 0.0089
AAATGTGG | 0.114 ± 0.11
CGCGGGGA | 0.0556 ± 0.023
GAGTATTA | 0.12 ± 0.024
TACGTGCA | 0.1615 ± 0.00067
GCCTCCCA | -0.128 ± 0.085
TCGCCCCA | 0.24 ± 0.018
TATACCCA | 0.0636 ± 0.015
CGTTAACC | 0.0325 ± 0.077
CCACGTGA | 0.377 ± 0.034
ATGCCGGG | -0.256 ± 0.0027
ACAGGTCT | -0.101 ± 0.015
AATGACCG | -0.0804 ± 0.021
CCAACCCC | 0.19 ± 0.044
AAAAAACC | 0.143 ± 0.026
AGCGTGCC | -0.0325 ± 0.041
GATTATTA | 0.1 ± 0.071
CTTACGCC | 0.0349 ± 0.067
AACATATG | 0.182 ± 0.013
AACGTGGT | 0.224 ± 0.05
ACCCCAAT | 0.344 ± 0.025
ACCCCTTC | 0.328 ± 0.018
CCCCTTCA | 0.294 ± 0.014

Sequence | PBM 8-mer E-score
TAAAGCAA | 0.2878 ± 0.0008
CAGGGGGG | -0.241 ± 0.072
AATTAATT | 0.167 ± 0.077
ATTAACAC | 0.239 ± 0.026
GGCATCAC | 0.0631 ± 0.11
AGACCCCC | -0.382 ± 0.044
ATGTGTTG | 0.197 ± 0.039
CACATGTG | 0.395 ± 0.00083
AATATGAC | 0.166 ± 0.012
GGGCATCA | 0.0183 ± 0.046
GCTACTAA | 0.082 ± 0.075
TCACCCGA | -0.0977 ± 0.0029
ATTACAGA | -0.121 ± 0.03
TGCGCGAA | 0.146 ± 0.011
ACGTGGTA | 0.216 ± 0.024
GCACAACA | 0.263 ± 0.066
ACAGTGAG | -0.03 ± 0.013
GCATGCGA | 0.266 ± 0.042
CTCCCGGC | -0.268 ± 0.0042
CCAACAGC | -0.068 ± 0.0017
AGGGGTGA | 0.16 ± 0.05
ATGGCCAT | 0.238 ± 0.048
CACACCCG | -0.111 ± 0.0078
ATCAATCG | 0.16 ± 0.067
CACACCTA | 0.251 ± 0.023

Sequence | PBM 8-mer E-score
AATTGGGC | 0.1581 ± 0.00092
CTATAGCC | 0.0346 ± 0.087
GCCCACCC | 0.359 ± 0.045
CGGGATTA | 0.032 ± 0.017
ATACGCAG | -0.0883 ± 0.0056
ACTCAGAA | 0.0145 ± 0.00035
AAAATATG | 0.143 ± 0.05
CATGCATC | 0.0655 ± 0.044
ATGTAATG | 0.155 ± 0.013
ACCAAAGT | -0.131 ± 0.004
CATACAGA | -0.0476 ± 0.0072
CAATCACG | 0.231 ± 0.021
CTTTATCC | 0.0138 ± 0.00086
AGGTGGGA | 0.13 ± 0.12
ATGCATAC | 0.253 ± 0.0083
CAATTCCG | -0.0516 ± 0.045
CCACCCCA | 0.275 ± 0.1
AATTTATC | 0.18 ± 0.013
ATGCCATG | 0.026 ± 0.072
CTACTAAG | -0.0175 ± 0.014
CAAGGAGA | -0.121 ± 0.026
AACATATT | 0.2329 ± 0.0015
GGACGTGA | -0.108 ± 0.045
AGGCCGCG | -0.113 ± 0.078
CGACGCCC | 9e-05 ± 0.053

Sequence | PBM 8-mer E-score
ATCAAACG | -0.0315 ± 0.075
AGTTAGAA | 0.0284 ± 0.083
AGTAGGGC | 0.0716 ± 0.0035
ACATGTAG | 0.275 ± 0.021
CTATGATA | 0.0532 ± 0.035
CATTCTTC | 0.0315 ± 0.021
TCGGACGA | -0.0961 ± 0.011
AGGGGCTC | 0.0348 ± 0.035
ACATAGTA | 0.141 ± 0.013
CCCCCACC | -0.264 ± 0.062
GTATAAGA | 0.212 ± 0.037
GCTGCAAA | -0.0134 ± 0.061
ACCTAGTG | 0.109 ± 0.023
AGAAATTC | 0.0899 ± 0.038
GAACATGC | 0.136 ± 0.0025
CCTTGTTA | 0.281 ± 0.032
ACGCTCTG | -0.0545 ± 0.0079
ATAAGGTC | 0.231 ± 0.014
AAAAACAA | 0.158 ± 0.049
AAATAACA | 0.0873 ± 0.044
AAACACGA | 0.14 ± 0.053
AAAGGCGA | 0.17 ± 0.0091
TAGTAGAA | -0.0551 ± 0.015
ACAATTAC | 0.194 ± 0.031
CGCTAGCA | -0.253 ± 0.03

Sequence | PBM 8-mer E-score
ATGAATGG | 0.297 ± 0.033
CAGGGAGC | -0.238 ± 0.051
AAGGCCCC | 0.068 ± 0.039
AGATTATG | -0.0162 ± 0.068
AATAATGT | 0.283 ± 0.0037
AATGGACA | 0.0255 ± 0.059
CTACATTC | 0.0832 ± 0.066
AAATTCCA | 0.243 ± 0.0059
ATGAGGTG | 0.103 ± 0.034
CCTTACAA | -0.0496 ± 0.00098
CACGAGGA | -0.017 ± 0.031
AACGTGTC | -0.0169 ± 0.047
AATTGGGG | 0.317 ± 0.0083
GATAATCA | 0.188 ± 0.037
ATTTACGA | 0.13 ± 0.011
ATTCTGAA | 0.0149 ± 0.024
AACATAAA | 0.145 ± 0.0096
ACCTCGAC | -0.178 ± 0.084
CGTACAAG | -0.0151 ± 0.087
ATATTAGA | 0.245 ± 0.0043
CGAAGCAA | -0.0083 ± 0.02
AACAGCGA | -0.213 ± 0.047
AGTAAGTA | 0.126 ± 0.027
GCGTGGTA | 0.0782 ± 0.019
CAGTCCTC | 0.00033 ± 0.011

Sequence | PBM 8-mer E-score
ACCCACGA | 0.0473 ± 0.015
AGTGTGGC | -0.0951 ± 0.025
AATGCAAA | 0.247 ± 0.034
AAAGCCAG | -0.092 ± 0.033
ACCAGGGT | -0.196 ± 0.08
GCTGTGCA | -0.0668 ± 0.075
GCTGCACA | -0.179 ± 0.029
AATGACCC | 0.231 ± 0.0025
AATTAAGC | 0.121 ± 0.063
ATAAGTAT | 0.125 ± 0.033
CAAGGCAC | 0.0684 ± 0.076
AAGCGCTC | -0.108 ± 0.037
AACATGTG | 0.344 ± 0.044
CCCCAAAG | -0.0426 ± 0.063
ATTAACTA | 0.237 ± 0.012
CCGCCCCA | 0.349 ± 0.038
GGTCCCGA | -0.305 ± 0.042
CATTTCCG | -0.0659 ± 0.0054
GATACGTA | 0.081 ± 0.0043
ATAACTTC | 0.1632 ± 0.00065
ATATAAAA | 0.186 ± 0.049
AGGCGGGC | 0.00216 ± 0.077
CATTCATC | 0.0987 ± 0.029
ACAGGATA | 0.046 ± 0.059
GCCCGAAC | -0.0411 ± 0.062

Sequence | PBM 8-mer E-score
CTGTCATC | 0.0122 ± 0.062
CGGTCACG | -0.188 ± 0.076
ACATGTAT | 0.267 ± 0.0098
GACTCTTA | 0.151 ± 0.032
ACGAAGAA | 0.2404 ± 0.0017
ATATAAAT | 0.2095 ± 0.00022
AACCCACT | 0.059 ± 0.037
GGCCCACA | -0.0654 ± 0.04
GCATTTTA | 0.151 ± 0.0045
CAACCCCA | 0.294 ± 0.051
ACCTATCG | 0.13 ± 0.048
CCCCTTCC | -0.0525 ± 0.1
CAACATGA | 0.232 ± 0.044
CCCGAGAG | -0.255 ± 0.041
AGTGCATC | -0.00688 ± 0.015
CACCTGCG | -0.168 ± 0.017
ATCCCCTC | 0.2637 ± 0.0019
AGGGGCAA | 0.159 ± 0.017
ACTAATAC | 0.188 ± 0.061
GGTTGTTA | 0.116 ± 0.038
AAACTTCA | 0.0459 ± 0.067
AATTTGGA | 0.0432 ± 0.015
